# Screens as filed in PubChem BioAssay.
# GCN5L2 inh = qHTS Assay for Inhibitors of GCN5L2; Histone acetyltransferase KAT2A (Homo sapiens), Q92830; GCN5L2 HAT assay, ThioGlo1 CoA-SH fluorescence; Potency, µM (highest dose often 58.9 µM), for inactives: top-dose activity change, negative = inhibition, actives largely listed as inhibitors; actives 0.21% (n = 390,000); also: % is scaled to controls: 0 for no effect and ±100 for the full control effect
#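 qHTS, 1536-well. 20nM enzyme, pH 7.5 HEPES/EDTA/Tween-20 buffer; 15 min compound preinc., RT. Start: 75uM H3(1-25), 70uM AcCoA, 50uM ThioGlo1. Read Ex340/Em540 at t=0 (autofluorescence flag) and t=20 min.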
# NPSR antag = qHTS Assay for Antagonists of the Neuropeptide S Receptor: cAMP Signal Transduction | Potency, µM (titrated, usually from 38.3 µM), inactives show at the highest dose activity change, negative = inhibition, actives largely listed as inhibitors | AID 1461, 2008 | actives 1% (n = 220,000) | CHO-NPSR cells, cAMP TR-FRET, antagonist mode | Q6W5P4; also: % is scaled to controls: 0 for no effect and ±100 for the full control effect; nearly all actives have a fitted effect of over 50% in size
# Epigenetic derep = Quantitative High-Throughput Screen for Regulators of Epigenetic Control; actives 0.2% (n = 280,000); Potency, µM (series often up to 53.9 µM), without a hit: at the top dose GFP activation, usual class: activators; AID 1865, 2009; murine LDR cells, GFP reporter derepression, 30 h; also: % of control where 0% means no effect; nearly all actives have a fitted effect of over 60% in size
#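 Murine LDR cells bearing a silenced CMV-driven GFP reporter were exposed to compound for 30 h at 37 C. After PBS washes, GFP-positive cells (20-120 um objects) counted by laser-scanning microplate cytometry.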
# Sfp inh = qHTS Assay for Inhibitors of Bacillus subtilis Sfp phosphopantetheinyl transferase (PPTase); 4'-phosphopantetheinyl transferase ffp (Bacillus subtilis), Q9F4F7; Potency, µM, without a hit: largest response in the series, negative = inhibition, usual class: inhibitors; Biochemical Sfp PPTase activity, qHTS; actives 3.5% (n = 310,000);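 also: the enzyme is Sfp with the accession as filed and its product quenches rhodamine fluorescence; 0% = enzyme reaction without inhibitor and -100% = no enzyme wells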
#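 Compounds were incubated with enzyme (final 15 nM) for 15 min at room temperature before substrate addition started the reaction. Fluorescence at 525 nm excitation, 598 nm emission was recorded immediately and after 30 minutes.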
# KDM4E inh = qHTS Assay for Inhibitors of Human Jumonji Domain Containing 2E (JMJD2E); Lysine-specific demethylase 4E (Homo sapiens), B2RXH2; JMJD2E catalytic domain, FDH-coupled NADH fluorescence (FDH is formaldehyde dehydrogenase); Potency, µM (series often up to 57.1 µM), inactives show top-dose activity change, negative = inhibition, usual class: inhibitors; actives 1.6% (n = 230,000); AID 2147, 2009; active = well fitted inhibition curve with a large enough effect, not every such curve was filed as active; inconclusive = small, poorly fitted or top-dose-only effect, or another doubt; inactive = no such curve, though single readings can be large or run the other way;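 also: 0% = wells with enzyme and -100% = buffer wells without enzyme; nearly all actives have a fitted effect of over 50% in size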
# Target sequence (B2RXH2 1-337 limits assumed): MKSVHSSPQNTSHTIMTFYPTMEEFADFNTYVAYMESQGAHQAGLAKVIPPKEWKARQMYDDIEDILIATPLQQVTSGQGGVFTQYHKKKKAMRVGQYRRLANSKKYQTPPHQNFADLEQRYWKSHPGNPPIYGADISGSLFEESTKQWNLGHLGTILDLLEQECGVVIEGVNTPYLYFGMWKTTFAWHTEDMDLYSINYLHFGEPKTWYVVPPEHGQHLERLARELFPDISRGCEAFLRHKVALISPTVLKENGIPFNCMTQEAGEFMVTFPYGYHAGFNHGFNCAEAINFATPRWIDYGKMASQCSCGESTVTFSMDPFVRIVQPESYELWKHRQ
# IMPase Li inh = qHTS Assay for Identifying the Cell-Membrane Permeable IMPase Inhibitors: Potentiation with Lithium. actives 0.35% (n = 210,000). AID 1457, 2008. Potency, µM (highest dose often 59.4 µM), for inactives: at the highest dose activity, negative = IMPase inhibition, most hits filed as inhibitors. CHO-M1 cells, IP1 TR-FRET (IP-One), carbachol + lithium;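 also: IP1 builds up when IMPase is blocked and the TR-FRET signal falls; plate controls were basal vehicle for no effect and high inhibitor control for full effect; nearly all actives have a fitted effect of over 50% in size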
#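 CHO-M1, 2000 cells/well, 16–30 h culture; cpd + low Li+, 30 min 37C; lysis with d2-IP1/Eu-anti-IP1 Ab, 10 min RT; TR-FRET 665/620 ratio and 620 channel; AC50 via Hill.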
# An asterisk follows results filed as active; ? = inconclusive; · = not tested or not shown; [ ] = remark or other dose. Rows were chosen to be rich in hits. Some 3.6% of all compounds tested hit in one or more screens of this group. Unless noted, calls follow the shape of the dose curve; as a rule, active = well fitted curve in the direction sought with a large enough effect; inconclusive = small, poorly fitted or top-dose-only effect, or another doubt; inactive = no such curve, though single readings can be large; an effect the other way counts as inactive or inconclusive. Potency is read from the fitted curve at half-maximal effect.
SMILES,GCN5L2 inh,NPSR antag,Epigenetic derep,Sfp inh,KDM4E inh,IMPase Li inh
COc1ccc(CNC(=O)c2ccc(Cn3c(=O)c4cccn4c4cccnc43)cc2)c(OC)c1,0.1%,·,8.3%,·,·,·
COC(=O)/C=C1/SC(=NC(=O)c2ccccc2)NC1=O,-10.9%,-3.3%[46.1 µM],-0.9%,28.2µM*,1.9%,·
COc1ccc(C=Nc2c(O)ccc3ccccc23)cc1OC,·,·,·,·,·,0.8%
COc1ccc2ccc3c(c2c1)N=C[C@]1(O3)N(C)c2ccccc2C1(C)C,?,-23.4%[46.1 µM],-0.9%,50.1µM*,11.2µM*,21.4%[38.3 µM]
Clc1ccc(-c2csc(N/N=C/c3cccnc3)n2)c(Cl)c1,-3.9%,-14.8%,2.1%,?,5.2%,2.6%
C/C=C(\C)C(=O)N[C@@H](C)CN1C2=NC[C@H](C(C)C)N2C[C@H]1Cc1ccc(OC)cc1,-10.2%,20.3%,0.2%,39.8µM*,-0.3%,·
CCOC(=O)c1c(N)sc(C(=O)OC)c1C,0.3%,7.0%,-2.3%,56.2µM*,-4.6%,-4.8%
Cc1ccc(COc2ccccc2C(=S)N2CCCC2)cc1,-7.3%,-26.4%,1.1%,25.1µM*,-6.3%,19.9%
CC(=O)[C@H](C(=N)C#N)C(=O)Nc1ccccc1,·,·,·,·,·,0.4%
CC[C@@](N)(C(=O)O)c1ccc(C(=O)O)cc1,-9.6%,·,-1.1%,-4.7%,1.6%,1.2%
COc1cc(OC)c2c(c1C(CCN1CCCC1)c1ccc(N(C)C)cc1)OC(=O)CC2c1ccc(N(C)C)cc1 (stereo unspecified),·,·,·,-16.3%,·,·
CCC(=O)Nc1sc(Cc2ccccc2)c(C)c1C(N)=O,-14.7%,35.3%,-1.0%,?,?,11.3%
CCN(CC)c1ccc(NC(=O)CCCN2C(=O)C(c3ccccc3)Oc3cccnc32)c(C)c1 (stereo unspecified),1.9%,·,5.2%,·,·,·
Cc1ccc2c(c1)C(=O)C1(O)CCN(c3ccccc3)C1=N2 (stereo unspecified),5.8%,·,1.9%,4.2%,·,2.2%
O=C1C(=O)N(Cc2cccnc2)C(c2ccccn2)/C1=C(/O)c1ccc(F)cc1 (stereo unspecified),-4.8%,5.3%[46.1 µM],1.7%,89.1µM*,?,-9.1%[38.3 µM]
C[C@H](NC(=O)[C@@H](N)Cc1ccc(O)cc1)C(=O)NCC(=O)N[C@H]1CSSC[C@@H](C(=O)O)NC(=O)[C@H](CO)NC(=O)[C@H]([C@@H](C)O)NC(=O)[C@H](Cc2ccccc2)NC(=O)[C@H]([C@@H](C)O)NC(=O)[C@H](CCCCN)NC(=O)[C@@H](Cc2c[nH]c3ccccc23)NC(=O)[C@H](Cc2ccccc2)NC(=O)[C@H](Cc2ccccc2)NC(=O)[C@H](CC(N)=O)NC(=O)[C@H](CCCCN)NC1=O,-11.2%,·,·,2.1%,·,·
CCOC(=O)C1CCN(c2nc(C)cc(C)c2C#N)CC1,0.0%,-16.0%,1.1%,7.6%,?,8.4%
COC(=O)Cn1c(=O)c2cccn2c2ccc(F)cc21,0.0%,·,-5.1%,·,·,·
COc1ccccc1NC(=S)N(CCCN1CCOCC1)Cc1cn(C)c2ccccc12,-1.8%,13.8%,-1.0%,-5.9%,-1.2%,11.4%
O=C(CCCc1nc2ccccc2s1)Nc1nccs1,1.4%,-4.2%[46.1 µM],-1.1%,44.7µM*,1.6%,6.3%[38.3 µM]
COC(=O)c1c(-c2cccs2)csc1NC(=O)COc1c(C)ccc(C)c1C,?,·,17.7%,·,·,·
NC(=S)Nc1ccc(F)c(F)c1F,-6.4%,1.1%,-2.6%,16.9%,8.0%,·
Cc1cc(C)cc(-n2c(SCC(=O)NCc3ccc4c(c3)OCO4)nc3ccccc3c2=O)c1,28.7%,-18.8%,-1.0%,-4.6%,0.7%,8.5%
O=C(NNc1ccccc1[N+](=O)[O-])Nc1ccccc1,2.2%,-8.5%[46.1 µM],-2.1%,-2.4%,-5.2%,17.6%[38.3 µM]
CC1(C)CC(=S)Nc2ccccc2S1,-6.2%,-5.7%[46.1 µM],0.1%,28.2µM*,-5.3%,0.9%
COc1ccc(S(=O)(=O)N(CC(=O)Nc2ccc(OC)cc2OC)c2ccc(Cl)cc2)cc1,2.6%,·,1.0%,·,·,·
